Measured values published in PubChem BioAssay (NCATS).
Values joined by “and” are separate entries in the source; they are usually repeats but may differ in a detail not shown here. Equal values may be shown once. Inconclusive results are not listed. Active and inactive are the calls of the source. The call rests on the fitted dose curve; in most records, active means well fitted cell-killing curve with a large enough effect; inconclusive means small, poorly fitted or top-dose-only effect; inactive means flat fitted curve, though single readings scatter.

Assay: Cellular viability qHTS for adrenocortical cancer (ACC) cell line SW-13 (AID 1963989); further: nearly all actives have a fitted effect of over 65% in size;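 on activity (max response): cells grown in serum-free medium with ITS supplement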
Details: SW-13 ACC cells viability, CellTiter-Glo, 48 h; activity (max response): active compounds read low
Description: PI: Naris Nilubol, MD Surgical Oncology Program, National Cancer Institute (NCI) National Institute of Health (NIH), Bethesda, Maryland Adrenocortical cancer (ACC) is a rare malignancy with poor survival outcomes and few treatment options. Currently, mitotane is the only FDA-approved therapy for ACC. Although adjuvant radiation therapy is rarely utilized, it has the potential to improve survival in select cases. Through a quantitative high-throughput drug screen (qHTS), we identified auranofin (AF), a thioredoxin reductase (TXNRD) inhibitor, as a promising candidate drug. This study aims to evaluate whether AF can enhance the efficacy of radiation therapy in the treatment of ACC. Two human ACC cell lines, SW-13 and NCI-H295R, were screened using the National Center for Advancing Translational Sciences (NCATS) Pharmaceutical Collection (NPC) and the Mechanism Interrogation PlatE (MIPE) library (~4,991 compounds). CellTiter-Glo (Cat # G7570, Promega, Madison, WI) was utilized to measure cell viability. Described herein are the results of the corresponding viability assay.
PROTOCOL TABLE (as described by Inglese J, Shamu CE and Guy RK. 2007) SEQUENCE No. (e.g., 1, 2, 3, etc.); […] (e.g., Cells, Incubation, Reagent, etc.); VALUE; DESCRIPTION. 1; Cells; 5 uL; white, solid-bottom, 1536-well tissue-culture treated plates. 2; Time; overnight culture at 37C with 5% CO2. 3; Compounds and control; 23 nL; Kalypsis pin tool (Wako USA) equipped with a 1536-well pin head to transfer to the assay plates. 4; Time; 48 hours; 37C with 5% CO2. 5; Reagent; 4 uL; CellTiter-Glo luminescent substrate mix. 6; Time; 20 min at room temperature. 7; Detection; Luminescence; ViewLux plate reader NOTES (numbers refer to Sequence numbers above) 1. SW13 cells were harvested from a T175 flask and resuspended in ITS-supplemented DMEM serum-free medium at a concentration of 300 000 cells/mL. Then 5 uL of resuspended cells were dispensed into each well of white, solid-bottom, 1536-well tissue-culture-treated plates using a multidrop combi dispenser. The plates were covered with stainless steel gasket lids. 2-3. The plates were cultured overnight at 37C with 5% CO2. Twenty-three nL of compounds (eight selected concentrations from the NPC / MIPE) or positive control (10 mM stock of bortezomib) in DMSO was transferred to each well of the assay plate using a pin tool (Kalypsys, San Diego, CA, USA). The final concentration of the compounds in the 5 uL assay volume ranged from 0.5 nM to 46 uM. 4-6. After 48 hours of incubation at 37C and 5% CO2, 4 uL of CellTilter-Glo luminescent substrate mix (Promega, Madison, WI, USA) was added to each well. Then the plates were incubated for 20 minutes at room temperature. 7. After incubation, luminescence was measured using a ViewLux plate reader (PerkinElmer, Waltham, MA, USA) with a clear filter was used to measure the number of metabolically competent cells. To determine compound activity in the qHTS assay, the titration-response data for each sample was plotted and modeled by a four-parameter logistic fit yielding IC50 and efficacy (maximal response) values. […] REFERENCES: Inglese J, Shamu CE and Guy RK, Reporting data from high throughput screening of small molecule libraries, Nature Chemical Biology, 2007, 3(8): 438-441. doi.org/10.1038/nchembio0807-438.
On the % scale 0 is the no-effect control and ±100 the full control effect.

Compound	activity (max response)	Potency
Clc1cc2c(NC3CCCC3)nnc(-c3ccncc3)c2cc1Cl	-2.48% (inactive)	–
CCCCC1=NC2(CCCC2)C(=O)N1Cc1ccc(-c2ccccc2-c2nn[nH]n2)cc1	8.5% (inactive)	–
Cc1ccccc1C(=O)c1ccc(Nc2ccc(Br)cc2N)cc1Cl	–	31.6 µM (active)
C[N+]1(C)CCCC(OC(=O)C(O)(c2ccccc2)c2ccccc2)C1 (stereo not given)	-0.325% (inactive)	–
CC1=NS(=O)(=O)c2cc(Cl)ccc2N1	8.23% (inactive)	–
NC(=O)c1ccc(I)c([N+](=O)[O-])c1	11.3% (inactive)	–
CCN1CCN(CC(=O)Nc2ccc(-c3cccc4c(=O)cc(N5CCOCC5)oc34)c3sc4ccccc4c23)CC1	–	9 µM (active)
NS(=O)(=O)c1ccc(C(=O)O)cc1	11.4% (inactive)	–
CN1C(CCl)Nc2cc(Cl)c(S(N)(=O)=O)cc2S1(=O)=O (stereo not given)	-4.04% (inactive)	–
CCCCc1oc2ccc(NS(C)(=O)=O)cc2c1C(=O)c1ccc(OCCCN(CCCC)CCCC)cc1	–	11.6 µM (active) and 3.98 µM (active)
Cc1cccc(C)c1NC(=O)CN(CC(=O)O)CC(=O)O	9.48% (inactive)	–
C=CC(=O)N[C@H]1CN(c2nc(Nc3cn(C)nc3OC)c3ncn(C)c3n2)C[C@@H]1F	–	0.199 µM (active)
[O-][n+]1ccccc1SSc1cccc[n+]1[O-]	–	1.59 µM (active)
Cc1ccc(NC(=O)c2ccc(CN3CCN(C)CC3)cc2)cc1Nc1nc(-c2cccnc2)cs1	–	25.1 µM (active)
CCN1CCC[C@H]1CNC(=O)c1c(O)c(Cl)cc(Cl)c1OC	8.2% (inactive)	–
Cc1cccc(Nc2ccncc2S(=O)(=O)NC(=O)NC(C)C)c1	-3.35% (inactive)	–
CC(C)Cn1cnc2c(N)nc3ccccc3c21	0.433% (inactive) and -11.1% (inactive)	–
CCCCCCCCCCCCc1ccc(S(=O)(=O)Nc2nncs2)cc1	-13.1% (inactive)	–
Cn1cc(-c2ccc3nnc(Sc4ccc5ncccc5c4)n3n2)cn1	-4.92% (inactive)	–
CCOC(=O)C(=O)c1csc(NC=O)n1	8.44% (inactive)	–

Compound	activity (max response)	Potency
N[C@H]1CN(c2c(F)cc3c(=O)c(C(=O)O)cn(C4C[C@@H]4F)c3c2Cl)CC12CC2 (stereo not given in full)	4.52% (inactive)	–
C[C@@H](c1ncncc1F)C(O)(Cn1cncn1)c1ccc(F)cc1F (stereo not given in full)	2.11% (inactive)	–
CN(C)S(=O)(=O)c1ccc2c(c1)C(=Cc1cc3c([nH]1)CCCC3)C(=O)N2	-10.1% (inactive)	–
Oc1cc(-c2nc(-c3ccccc3)[nH]c2-c2ccncc2)ccc1Cl	–	17.8 µM (active)
CC1(C)CCC2=C(O1)c1ccccc1C(=O)C2=O	–	15.8 µM (active)
CC[C@H](Nc1ncnc2nc[nH]c12)c1oc2ccccc2c(=O)c1-c1cccc(F)c1	-13.2% (inactive)	–
CCCCNC(=O)NS(=O)(=O)c1ccc(C)cc1	2.87% (inactive)	–
COc1ccc2c(c1)CC[C@@H](CN(C)CC(=O)O)[C@H]2c1ccccc1	12.6% (inactive)	–
CN1C(=O)CC(c2ccccc2)C1=O (stereo not given)	5.01% (inactive)	–
CN1C(N)=N[C@](C)(c2cc(NC(=O)c3ccc(F)cn3)ccc2F)CS1(=O)=O	-4.84% (inactive)	–
CC(=O)[C@]1(O)Cc2c(O)c3c(c(O)c2[C@@H](O[C@H]2C[C@H](N)[C@H](O)[C@H](C)O2)C1)C(=O)c1ccccc1C3=O	–	46.1 nM (active) and 2 µM (active)
COc1ccc(CCC(=O)Nc2nc3ccc(Cl)cc3s2)cc1OC	-11.7% (inactive)	–
C/C=C/C(=O)N(CC)c1ccccc1C	5.92% (inactive) and 3.5% (inactive)	–
O=C(NC[C@H](O)CN1CCc2ccccc2C1)c1ccnc(NC2CCC2)c1	-19.6% (inactive)	–
Oc1ccccc1	8.68% (inactive)	–
N#Cc1cc2cc(CN3CCC(Nc4ncnc5sc(CC(F)(F)F)cc45)CC3)c(O)cc2n1Cc1cn[nH]c1	–	14.1 µM (active)
COc1cc(F)c(F)c(Nc2ccc(I)cc2F)c1NS(=O)(=O)C1(C[C@H](O)CO)CC1	–	14.1 µM (active)
Cc1cn([C@H]2C[C@H](F)[C@@H](CO)O2)c(=O)[nH]c1=O	3.39% (inactive)	–
Cc1ccc(NC(=O)C2(c3ccc4c(c3)OC(F)(F)O4)CC2)nc1-c1cccc(C(=O)O)c1	4.62% (inactive)	–
C[C@H]1O[C@@H](n2cc(F)c(=O)[nH]c2=O)[C@H](O)[C@@H]1O	-3.76% (inactive) and -5.78% (inactive)	–
